MITF inhib: blocks MITF activity. 37,000 tested, 0.28% active. AID 2240. inhibition, % (no concentration beside the values). TRPM1 promoter luciferase, luminescence, 24 h; in the data active means inhibition above about 85%; inconclusive means no clear call, values can overlap the other calls; inactive means below about 68%;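 further: human melanocyte line stably carrying TRPM1 promoter luciferase reporter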
Hedgehog inh: Sonic Hedgehog pathway inhibition; Shh-LIGHT2 Gli-luciferase reporter, 30 h; AID 2313; 22,000 tested, 2.1% active; inhibition, % (test concentration not listed);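 active means mean inhibition across valid replicates above about 65%, limit read from the data; inconclusive means mean under the limit, yet half or more replicates past it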;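 further: pathway switched on by Shh-conditioned medium diluted 1 in 25 in low serum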
NOMO-1 viab: STK33 inhibitor candidate reducing NOMO-1 cell viability; inhibition, % (test concentration not listed); 37,000 tested, 7.5% active; NOMO-1 AML viability, CellTiter-Glo luminescence, 72 h; AID 2330; in the data active means inhibition above about 80%; inconclusive means no clear call, values can overlap the other calls
* hit, by the source's call; ? = inconclusive; · = no result shown. Shown are actives, neighbours in structure and some others; about 8.1% of the full set was active somewhere.

SMILES	MITF inhib	Hedgehog inh	NOMO-1 viab
C[C@@H]1CCCCO[C@H](CN(C)CC2CCCCC2)[C@@H](C)CN([C@H](C)CO)C(=O)c2cc(NS(=O)(=O)c3ccc(Cl)cc3)ccc2O1	13	-1	?
C[C@@H]1CN([C@@H](C)CO)C(=O)c2cccc(NS(=O)(=O)c3ccc(F)cc3)c2O[C@@H]1CN(C)Cc1ccc(-c2ccccc2)cc1	-2	6	84*
C[C@H]1CN([C@@H](C)CO)C(=O)c2cccc(NS(=O)(=O)c3ccc(F)cc3)c2O[C@H]1CN(C)Cc1ccc(C(=O)Nc2ccccc2N)cc1	33	·	114*
C[C@H](CO)N1C[C@H](C)[C@H](CN(C)Cc2ccncc2)Oc2c(NC(=O)c3nc4ccccc4s3)cccc2C1=O	13	24	88*
C[C@@H]1CN([C@H](C)CO)C(=O)c2cccc(NC(=O)NC3CCCCC3)c2O[C@@H]1CN(C)Cc1ccc(C(=O)Nc2ccccc2N)cc1	16	·	127*
Cc1ccccc1-c1nnc(-c2cc(C(C)(C)C)nn2Cc2ccc(F)cc2)o1	-7	-15	20
CCCCCCCCC/C=C/CCCCC(=O)C1C(=O)CCC(O)C1=O (stereo not given)	30	-8	109*
CC(Sc1nc(-c2ccccc2)c(C#N)c(=O)[nH]1)C(=O)Nc1cccc(Cl)c1 (stereo not given)	-8	·	22
Cc1[nH]c2ccccc2c1C(=O)CSc1ncn[nH]1	-30	·	3
O=C(NCC[C@@H](CNC(=O)c1cccc(O)c1O)NC(=O)c1cccc(O)c1O)c1cccc(O)c1O	17	24	120*
C[C@H](CO)N1C[C@H](C)[C@H](CN(C)S(=O)(=O)c2ccc(Cl)cc2)Oc2ccc(NC(=O)Nc3ccc(F)cc3)cc2CC1=O	22	-8	125*
C[C@@H]1CN([C@@H](C)CO)C(=O)c2cccc(NC(=O)Nc3ccc(C(F)(F)F)cc3)c2O[C@@H]1CN(C)Cc1ccc(C(F)(F)F)cc1	8	44	?
C[C@@H]1CN([C@H](C)CO)C(=O)c2cc(NS(=O)(=O)c3ccc(Cl)cc3)ccc2O[C@@H]1CN(C)Cc1ccccc1	-14	13	87*
O=C(/C=C/c1ccccc1)CC(O)(c1ccccc1)C(F)(F)F (stereo not given)	41	37	122*
COc1cccc2cc(-c3nnc(SCC(=O)Nc4cccc(F)c4)n3C)oc12	-13	·	12
CCC(=O)Nc1cccc(NC(=O)COc2cc(Cl)c(Cl)cc2Cl)c1	40	·	31
C[C@@H]1CN([C@@H](C)CO)C(=O)c2cccc(NC(=O)Nc3ccc(F)cc3)c2O[C@@H]1CN(C)Cc1ccc2c(c1)OCO2	-27	2	23
COc1ccc2c(c1)c(C(=O)ON1C(=O)CCC1=O)c(C)n2C1CC1	-25	9	-1
C[C@@H]1CN([C@H](C)CO)C(=O)c2cc(NC(=O)Nc3cccc4ccccc34)ccc2O[C@@H]1CN(C)Cc1ccncc1	3	·	15
C[C@@H]1CN([C@H](C)CO)C(=O)c2cccc(NC(=O)C3CCCCC3)c2O[C@@H]1CN(C)Cc1ccc(C(=O)O)cc1	1	-25	-21
CCn1c(SCC(=O)Nc2cc(Cl)cc(Cl)c2)nnc1-c1ccc(C)cc1	43	·	43
C[C@H]1CN([C@@H](C)CO)C(=O)Cc2cc(NC(=O)Nc3cccc4ccccc34)ccc2O[C@@H]1CN(C)Cc1ccc(C(=O)Nc2ccccc2N)cc1	5	·	29
CCCCCCCCN1C(=O)C(C(C)=O)=C(C)C1(C)O (stereo not given)	3	-75	98*
O=C(CSc1ccccn1)Nc1ccccn1	-55	-40	-3
C[C@@H]1CN([C@H](C)CO)C(=O)c2cccc(NC(=O)Nc3ccc(C(F)(F)F)cc3)c2O[C@H]1CN(C)C(=O)Nc1cccc2ccccc12	28	-4	83*
SMILES	MITF inhib	Hedgehog inh	NOMO-1 viab
COc1c(C)c(O)c(C)c(O)c1C(=O)CCc1ccccc1	5	-23	45
Cc1ccc2nc(-c3ccc(NC(=O)C(C)Oc4ccc5c(C)cc(=O)oc5c4)cc3)sc2c1 (stereo not given)	-29	·	21
COc1cccc2sc(NC(=O)c3ccc(S(=O)(=O)N4CCCC(C)C4)cc3)nc12 (stereo not given)	15	-47	59
O=C(Oc1ccc(S(=O)(=O)c2ccc(OC(=O)c3cccs3)cc2)cc1)c1cccs1	11	-2	29
C[C@H](CO)N1C[C@H](C)[C@H](CN(C)Cc2ccc(C(=O)O)cc2)Oc2ccc(NC(=O)Nc3ccc(C(F)(F)F)cc3)cc2CC1=O	-5	7	18
O=C(/C=C/Sc1ccccn1)c1ccccc1	65	?	114*
CSc1ccccc1NC(=O)CN(C)S(=O)(=O)c1ccc(Cl)cc1	34	·	1
O=C(CSc1nc2ccccc2c(=O)[nH]1)Nc1cccc(I)c1	29	·	6
COc1ccccc1CC(=O)Nc1ccc(-c2noc(-c3ccc(OC)c(OC)c3)n2)cc1	-26	·	44
Cc1ccc(S(=O)(=O)Nc2ccc3c(c2)C(=O)N([C@H](C)CO)C[C@H](C)[C@H](CN(C)S(=O)(=O)c2ccc(Cl)cc2)OCCCC[C@@H](C)O3)cc1	34	21	111*
c1cnc2c(OCc3nc4ccccc4[nH]3)cccc2c1	16	·	19
N#C/C(=C\c1ccsc1)S(=O)(=O)c1ccc(C(F)(F)F)cn1	12	-35	26
CC(=O)Nc1ccc(NS(=O)(=O)c2ccc(C)cc2[N+](=O)[O-])cc1	7	·	21
C[C@H](CO)N1C[C@H](C)[C@H](CN(C)Cc2ccc(C(=O)O)cc2)Oc2ccc(NC(=O)Nc3ccc(C(F)(F)F)cc3)cc2C1=O	-4	-47	-15
Cc1ccc(S(=O)(=O)Nc2ccc3c(c2)C(=O)N([C@H](C)CO)C[C@H](C)[C@@H](CN(C)S(=O)(=O)c2ccc(C)cc2)OCCCC[C@@H](C)O3)cc1	9	19	61
CSc1ccccc1NC(=O)CSc1nnnn1-c1ccccc1F	4	·	3
C[C@@H]1CN([C@H](C)CO)C(=O)c2cc(NS(=O)(=O)c3cccs3)ccc2O[C@@H]1CN(C)Cc1ccc(C(=O)Nc2ccccc2N)cc1	25	·	110*
C[C@@H]1CN([C@H](C)CO)C(=O)c2cccc(NC(=O)Nc3ccc(C(F)(F)F)cc3)c2O[C@@H]1CN(C)Cc1ccc(-c2ccccc2)cc1	-2	-39	?
C[C@H](CO)N1C[C@H](C)[C@H](CN(C)S(=O)(=O)c2cccs2)Oc2c(NC(=O)Nc3ccc(C(F)(F)F)cc3)cccc2C1=O	27	15	92*
CC(C)N1CC=C2C(C1)C(c1ccccc1)C(C#N)=C(N)C2(C#N)C#N (stereo not given)	-4	50	47
C[C@@H]1CN([C@H](C)CO)C(=O)c2cccc(NC(=O)Nc3ccc(F)cc3)c2O[C@H]1CN(C)S(=O)(=O)c1cccs1	6	-12	13
Cc1ccc(S(=O)(=O)N2C(=O)CCC2C(=O)Nc2ccc(Cl)c(C(F)(F)F)c2)cc1 (stereo not given)	-14	·	-6
COc1cc(C(=O)OC[C@@]2(O)CO[C@H](OC3C(CO)OC(OC(C)/C=C/C4(O)C(C)CC(O)CC4(C)C)C(O)C3O)[C@@H]2O)cc(OC)c1O (stereo not given in full)	-7	-29	2
C[C@H](CO)N1C[C@H](C)[C@@H](CN(C)Cc2ccncc2)Oc2c(NC(=O)c3cnccn3)cccc2C1=O	-11	70*	7
COc1ccc(N2C(=O)CC(SCC(=O)Nc3ccc(F)cc3)C2=O)cc1 (stereo not given)	-3	·	?
COc1ccc(NC(=O)Nc2cccc3c2O[C@H](CN(C)Cc2ccc(C(=O)Nc4ccccc4N)cc2)[C@H](C)CN([C@@H](C)CO)C3=O)cc1	9	·	127*
Cc1ccc(S(=O)(=O)N(C)C[C@@H]2Oc3c(NS(=O)(=O)c4c(C)noc4C)cccc3C(=O)N([C@H](C)CO)C[C@@H]2C)cc1	-6	42	13
O=C(CN1C(=O)c2cccc3cccc1c23)Nc1ccccc1C(=O)N1CCOCC1	-3	·	-10
O=C(Nc1cccc(S(=O)(=O)N2CCCC2)c1)c1cc(-n2cnnc2)ccc1Cl	-16	·	-4
COCCNC(=S)Nc1nc(OC)cc(OC)n1	-11	·	15

Source: PubChem
